# Shown are actives, neighbours in structure and some others; about 3% of the full set was active somewhere.
# Tau ThT inhib: tau fibrillization inhibition (ThT binding); recombinant tau K18 P301L, heparin-induced fibrillization, ThT fluorescence; P10636; Potency, µM (titrated, usually from 57.4 µM), usual class: inhibitors; 2.1% of 270,000 active; further: nearly all actives have a fitted effect of over 55% in size
# Target sequence (P10636 561-689 P618L limits assumed): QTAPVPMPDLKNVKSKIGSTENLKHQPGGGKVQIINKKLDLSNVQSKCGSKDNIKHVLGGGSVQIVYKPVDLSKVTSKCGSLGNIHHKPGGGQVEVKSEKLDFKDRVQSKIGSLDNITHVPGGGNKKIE
#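 Fibril formation assay: tau K18 P301L at 15 uM with trace Alexa 594 label, heparin inducer 20 uM, pH 7 sodium acetate buffer, 37 C for 6 hr; endpoint ThT signal.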
# TexasRed fluor: alters Texas Red total fluorescence, flagging assay interference | TRb/SRC2 Texas Red total fluorescence interference | Potency, µM (series often up to 106 µM) | 0.29% of 280,000 active | AID 1479; active means well fitted curve in either direction with a large enough effect; inconclusive means small, poorly fitted or top-dose-only effect
#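 Human TRβ ligand-binding domain (0.6 uM) and Texas Red SRC2 peptide (20 nM) in Tris buffer with 1 uM T3 and 5% DMSO were incubated with pinned compound for 5 hr at ambient temperature. Total fluorescence was computed as S + 2P (555/632 nm).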
# Tau fibril FP: blocks human tau fibril formation measured by polarization; P10636; K18 P301L tau heparin fibrillization, Alexa594 FP, 6 h; Potency, µM (doses to about 57.7 µM), most hits filed as inhibitors; 0.39% of 280,000 active; AID 1468; further: nearly all actives have a fitted effect of over 55% in size
#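 K18 P301L tau (15 uM unlabeled/0.24 uM Alexa 594-labeled, final) + compound + heparin 20 uM final; 100 mM NaOAc pH 7; 6 hr 37 C; ThT 30 uM final added, 1 hr RT; FP ex 555/em 632 nm.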
# TRb-SRC2 inh: TRbeta-SRC2 interaction inhibition; P10828; 0.065% of 280,000 active; TRbeta-SRC2 peptide binding, fluorescence polarization; receptor liganded with 1 µM T3; Potency, µM (highest dose often 106 µM), actives largely listed as inhibitors; AID 1469; further: nearly all actives have a fitted effect of over 50% in size
# Target sequence (P10828 whole entry, looked up): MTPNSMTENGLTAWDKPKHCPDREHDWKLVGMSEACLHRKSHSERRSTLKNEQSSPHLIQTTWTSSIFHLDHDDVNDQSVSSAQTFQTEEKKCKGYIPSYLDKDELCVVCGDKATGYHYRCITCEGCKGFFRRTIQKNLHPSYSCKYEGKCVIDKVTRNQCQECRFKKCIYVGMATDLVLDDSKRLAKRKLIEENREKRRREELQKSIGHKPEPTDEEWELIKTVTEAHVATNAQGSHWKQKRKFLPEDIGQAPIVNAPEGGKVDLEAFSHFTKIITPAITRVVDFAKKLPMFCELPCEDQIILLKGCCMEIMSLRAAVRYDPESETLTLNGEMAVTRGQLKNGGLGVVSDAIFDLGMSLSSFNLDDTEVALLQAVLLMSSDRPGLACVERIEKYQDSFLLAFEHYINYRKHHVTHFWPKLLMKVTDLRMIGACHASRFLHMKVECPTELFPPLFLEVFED
#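 Binding of a 20-amino-acid Texas Red SRC2 peptide (20 nM) to TRb ligand-binding domain (0.6 uM) with agonist T3 at 1 uM was followed by fluorescence polarization after a 5 hr room-temperature incubation.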
# Tau fluor cs: counter-screen for tau fibril formation inhibitors | 0.93% of 280,000 active | tau K18 P301L Alexa594 fluorescence, heparin fibrillization | Potency, µM (doses to about 57.7 µM); further: nearly all actives have a fitted effect of over 55% in size
#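 Human tau K18 P301L (15 uM unlabeled, 0.24 uM Alexa 594-labeled) in 100 mM sodium acetate pH 7 with 20 uM heparin, 6 hr at 37 C. ThT 30 uM added, 1 hr ambient; Alexa 594 FP and total fluorescence read at 555/632 nm.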
# Hits are given with their value; . = inactive; ? = inconclusive; / = not tested or not shown; [ ] = dose if it differs, or a comment. Unless noted, the call rests on the fitted dose curve; in most records, active means well fitted curve in the direction sought with a large enough effect; inconclusive means small, poorly fitted or top-dose-only effect, or another doubt; inactive means no such curve, though single readings can be large; an effect the other way counts as inactive or inconclusive.
SMILES,Tau ThT inhib,TexasRed fluor,Tau fibril FP,TRb-SRC2 inh,Tau fluor cs
COc1ccc(C2C=C(c3ccccc3)Nc3nc(NC(=O)/C=C/c4ccc(F)cc4)nn32)cc1 (stereo unspecified),.,.,.,.,.
Clc1cccc(Nc2ncnc3c2cnn3-c2ccccc2)c1,?,.,?,.,?
N#Cc1c(N2CCCCC2)nc(N)c2c(N)nc3c(c12)CC(c1ccccc1)O3 (stereo unspecified),?,.,.,.,11µM[quencher]
CCN1C(=O)N/C(=C/c2ccc(C)o2)C1=O,?,.,?,.,.
COCCNC(=O)CSc1nnc2c(Cl)cc(Cl)cn12,13µM,.,25µM,.,.
Cc1[nH]n(-c2ccc(Br)cc2)c(=O)c1C=Nc1ccc(S(=O)(=O)Nc2nccs2)cc1,16µM,.,.,.,?
CCCCOC(=O)c1ccc(OC(=O)c2sc3ncn(Cc4cccc(F)c4)c(=O)c3c2C)cc1,.,.,.,.,.
Cc1ccc(N=N/C(=C\O)C(=O)c2ccc(Cl)cc2)cc1,28µM,.,.,.,.
Cc1ccc(-n2ncc(C(=O)Nc3ccc4c(c3)OCO4)c2C2CCN(C(=O)OC(C)(C)C)CC2)cc1,?,.,.,.,12.6µM[quencher]
COc1cccc(CNCCO)c1OCc1ccc(Cl)cc1,.,.,.,.,.
COc1ccc(OC)c(-c2csc(NC(=O)CSc3ccc(Br)cc3)n2)c1,.,.,?,.,?
CO[C@@H]1[C@H](OC(=O)/C=C/C=C/C=C/C=C/C(=O)O)CC[C@]2(CO2)[C@H]1[C@@]1(C)O[C@@H]1CC=C(C)C,/,.,/,.,/
COc1ccc(C(=O)Nc2ccccc2C(=O)OCc2cc(=O)n3nc(C4CC4)sc3n2)cc1,.,.,.,.,.
CC(NC(=O)Cn1ccc2cc(S(=O)(=O)N3CCCCCC3)ccc21)c1ccccc1 (stereo unspecified),.,.,.,.,.
S=C(Nc1ccc2nc(-c3ccccn3)c(-c3ccccn3)nc2c1)N1CCOCC1,13µM,.,?,?,?
N#CC1=C(N)C(C#N)(C#N)[C@H](c2c(F)cccc2F)[C@H]2CC3(CC=C12)OCCO3,?,.,?,.,.
Cc1ccc(S(=O)(=O)/N=C2/C=C(C3C(=O)CC(C)(C)CC3=O)C(=O)c3ccccc32)cc1,8.9µM,.,22µM,.,8.9µM[quencher]
C=CCn1c(O)c(N=NC(=O)CNC(=O)/C=C/c2ccco2)c2ccccc21,20µM,.,.,.,.
COc1cc(/C=N/NC(=O)C(=O)/C=C2\NC3(CCCC3)Cc3ccccc32)ccc1O,?,.,?,.,?
COC(=O)N/N=C/c1c[nH]c2ccccc12,.,.,.,.,.
S=C(Nc1ccc(Cl)c(Cl)c1)NC1CCN(Cc2ccccc2)CC1,.,.,25µM,.,?
O=[N+]([O-])c1cc(C(F)(F)F)ccc1NCCNC(=S)Nc1ccc(Cl)cc1,11µM,.,20µM,.,7.1µM[quencher]
COc1cc2c(cc1O)-c1ccccc1CN(C)C2,.,.,.,.,.
CC(C)C(C)C,/,.,/,.,/
COc1ccc(OC)c2c(=S)c3ccccc3[nH]c12,3.98µM,?,7.94µM,.,11.2µM[quencher]
SMILES,Tau ThT inhib,TexasRed fluor,Tau fibril FP,TRb-SRC2 inh,Tau fluor cs
Cc1ccc(NC(=O)Cc2ccc(-n3c(C)nc4cccnc43)cc2)c(Cl)c1,.,.,.,.,.
CC1=NN(c2ccccc2)C(=O)/C1=C/c1c(O)n(-c2ccc(F)c(Cl)c2)[nH]c1=O,5µM,?,?,.,?
CCN1CCc2nc3sc(C(=O)c4ccccc4)c(N)c3cc2C1,8.91µM,.,.,.,15.8µM[quencher]
CCn1c(O)c(/C=C2\C=NN=C2c2ccccc2)sc1=S,/,.,?,.,?
O=C(Nc1cccc(F)c1)c1ccccc1-c1ccccc1,.,.,.,.,.
COc1ccccc1NC(=O)CSC1=Nc2ccccc2C2=NC(CCC(=O)NCc3ccco3)C(=O)N12 (stereo unspecified),.,.,.,.,.
Cc1ccc(N(C)S(=O)(=O)c2ccc3[nH]c4c(c3c2)CCCC4)cc1,.,.,.,.,14µM[quencher]
C#CCOc1c(Br)cc(C2C(C(=O)OC)=C(C)NC3=C2C(=O)c2ccccc23)cc1OCC (stereo unspecified),6.31µM,.,?,.,3.55µM[quencher]
CCOc1cccc(CNc2ccc(O)cc2)c1OCc1ccc(Cl)cc1,8.9µM,?,13µM,35µM,?
COc1ccccc1-c1cc(C(=O)Nc2cc(Cl)ccc2O)no1,.,.,.,.,7.9µM[quencher]
Cc1cccc(-c2nn3c(=O)cc(CN4CCN(S(=O)(=O)c5ccc(Cl)cc5)CC4)nc3s2)c1,.,.,.,.,.
CC(C)C[C@@H](C=O)NC(=O)[C@H](CC(C)C)NC(=O)[C@H](CC(C)C)NC(=O)OCc1ccccc1,.,.,.,.,.
CCN(CC)c1ccc(N)cc1S(=O)(=O)Nc1ccc(OC)cc1,.,.,.,.,.
CCCC(=O)Nc1ccc2c(c1)nc(CN1CCN(C(=O)OCC)CC1)n2C(C)C,.,100µM[quencher],.,.,.
Cc1ccc(NC(=O)C(=O)NCCc2csc3nc(-c4ccccc4C)nn23)cc1Cl,.,.,.,.,.
COC(=O)c1nnc(N[C@@H](Cc2c[nH]c3ccccc23)C(=O)OC)nc1C(=O)OC,.,.,.,.,.
Cc1ccc(C(=O)Nc2ccc(N3CCCC3)cc2)cc1,?,.,.,.,.
O=C(O)CC/C(=C\c1ccc(N2CCCC2)c([N+](=O)[O-])c1)c1nc2ccccc2s1,4.5µM,.,.,.,.
CCOC(=O)c1[nH]c(C)c(CCC(=O)N2CCN(c3cc(Cl)ccc3C)CC2)c1C,?,.,.,.,.
O=C(COC(=O)c1ccccc1NS(=O)(=O)c1cccs1)NC1CCCCC1,.,112µM[quencher],.,.,.
C=CCc1cccc(CNc2nc3ccccc3n2C(C)C)c1O,.,.,.,.,11µM[quencher]
O=c1cc(-c2ccc(O)cc2)oc2cc(O)cc(O)c12,16µM,?,?,?,?
CC(=O)O[C@@H]1CC[C@@]2(C)[C@H](C1)[C@H](OC(C)=O)C[C@@H]1[C@@H]2C[C@H]2[C@@H]3CN4C[C@H](C)CC[C@H]4[C@H](C)[C@H]3CC[C@@]12O,/,.,/,.,/
Cc1cc(C)c(NC(=O)C2CCN(c3nc4ccccc4n4cccc34)CC2)c(C)c1,?,.,.,.,?
CCOc1ccc2nc(N3CCCC(C(=O)NCCc4ccc(SC)cc4)C3)sc2c1 (stereo unspecified),.,39.8µM[quencher],.,.,?
SMILES,Tau ThT inhib,TexasRed fluor,Tau fibril FP,TRb-SRC2 inh,Tau fluor cs
Oc1ccc(NCc2ccc(OCc3ccccc3)cc2)cc1,?,.[11.2 µM],.,.[11.2 µM],?
CCOc1ccccc1CNc1ccc(O)cc1,7.1µM,?,8.9µM,28µM,?
O=C(/C=C/NNC(=O)c1ccc(Br)cc1)c1ccccc1,25.1µM,.,.,.,?
Cc1ccc(C)c(NC(=O)C(=O)NCCc2csc3nc(-c4ccccc4C)nn23)c1,.,22µM[quencher],.,.,.
Oc1c(C=Nc2cccnc2)sc2ccccc12,12.6µM,.,.,.,.
CC(C)(C)c1csc(NC(=O)c2ccc(Cl)s2)n1,.,.,.,.,.
